High-throughput results (PubChem)
Most compounds without a hit are left out; they make up all but 3.9% or so of the library.
CCHFV vOTU inh: CCHFV vOTU protease inhibition; Pep-AMC fluorescence; inhibition, % at 11.5 µM; actives 0.55% (n = 370,000); AID 651958; in the data active = inhibition above about 30%
3CLpro inhibitor: SARS-CoV 3CLpro protease inhibition; P0C6X7; recombinant SARS-CoV 3CLpro, quenched FRET peptide cleavage; inhibition, % at 6 µM; actives 0.14% (n = 290,000); AID 1706; in the data active = inhibition above about 12%
Autofluor counter: counter-screen for toxin protease inhibitors: compound fluorescence. compound autofluorescence counterscreen, microsphere flow cytometry; stronger effect = higher value. fluorescence intensity (test concentration not listed). actives 3.1% (n = 360,000); in the data active = fluorescence intensity above about 16000; inconclusive = no clear call, values can overlap the other calls
BoNT F protease: blocks Botulinum neurotoxin F light chain protease; Multiplex microsphere protease cleavage assay, flow cytometry; actives 0.22% (n = 360,000); inhibition, % at 10 µM; in the data active = inhibition above about 35%, passing the limit was not always enough; inconclusive = no clear call, values can overlap the other calls
BoNT-A LC inh2: inhibitors of Botulinum neurotoxin A light chain protease; inhibition, % at 10 µM; AID 588499; multiplex microsphere protease substrate cleavage, flow cytometry; actives 0.17% (n = 360,000)
Anthrax LF inh2: anthrax lethal factor protease inhibition. multiplex microsphere protease cleavage assay, LF. P15917. inhibition, % at 10 µM. actives 0.12% (n = 360,000)
A number is an active result; n = inactive; u = inconclusive; x = not tested or not shown; ! = a repeat was not active. Rule as the data show it, unless noted: active = inhibition above about 30%; inconclusive = no clear call, values can overlap the other calls; inactive = below that.

SMILES	CCHFV vOTU inh	3CLpro inhibitor	Autofluor counter	BoNT F protease	BoNT-A LC inh2	Anthrax LF inh2
COc1ccccc1N1CCN(S(=O)(=O)c2ccc(Br)s2)CC1	n	n	22653	n	n	n
COc1ccc(NC(=O)c2cccc(OC(F)F)c2)cc1Cl	n	n	23117	n	u	n
CCN(CC)S(=O)(=O)c1cccc(-c2nnc(SCC(=O)NC3CCCCCCC3)n2N)c1	n	n	21228	n	n	n
CCN1CCC2(CCNC2)C1 (stereo not drawn)	n	n	16425	n	n	n
Cc1ccc(OCCC(=O)OCC(=O)N2CCN(S(=O)(=O)c3ccc(C)cc3)CC2)cc1	n	x	26716	n	n	n
COc1cc(C(=S)N2CCCCC2)ccc1O	n	n	n	n	n	n
Cc1cccc(C)c1NC(=O)CN(C)C(=O)Cc1cccc(C(F)(F)F)c1	n	n	n	n	n	n
COc1ccc(/C=C2\Oc3ccccc3C2=O)cc1	n	x	n	n	n	n
c1ccc(-c2cc3cc4c(cc3cn2)OCO4)cc1	n	x	n	n	n	n
COc1ccc(-c2nnc(NC(=O)c3cc(C)on3)s2)cc1	n	n	17016	n	u	n
COc1cccc(-c2cc(C(=O)Nc3ccccc3SC)no2)c1	n	n	16463	n	u	n
COc1ccc(/C=C2\SC(=S)N(CCC(=O)Nc3ccc(C(=O)O)cc3)C2=O)cc1	n	n	n	u	n	n
COc1ccc(N(C(=O)c2cccc([N+](=O)[O-])c2)S(=O)(=O)c2ccc3c(c2)n(C)c(=O)n3C)cc1	n	n	16542	n	u	n
Cc1cc(N2CCN(Cc3ccccc3)CC2)n2nc(C)c(-c3ccccc3)c2n1	n	n	22404	n	n	n
CCCCn1c(=N)n(CC(O)COc2cccc(C)c2)c2ccccc21 (stereo not drawn)	n	n	23566	n	n	n
N#Cc1ccccc1N1CCN(S(=O)(=O)c2ccc3c(c2)CCC(=O)N3)CC1	n	x	x	x	x	x
CCOC(=O)C1=C(C)NC(=O)/C1=C\N(C)C	n	n	n	n	n	n
N#Cc1ccc[n+](CC(=O)c2ccc(Cl)cc2)c1	n	n	n	n	n	n
O=C(C1=NOC2(C1)C(=O)Nc1ccccc12)N1CCCC1 (stereo not drawn)	n	x	n	n	n	n
COc1ccc(CCNC(=O)C(C(=O)c2ccc(F)cc2)n2ccccc2=O)cc1OC (stereo not drawn)	n	n	n	n	n	n
COc1ccc(S[C@]2(C(=O)NCc3ccccc3)CC(=O)N[C@@H]2c2ccc(OC)cc2)cc1	n	x	x	x	x	x
Cc1c(NC(=O)c2ccccc2F)c(=O)n(-c2ccccc2)n1C	n	n	16314	n	u	n
COc1ccc(C(=O)NC(=S)NCc2ccccc2)cc1OC	n	n	n	n	n	n
C/C(=N\NC(=O)c1cc2ccccc2cc1O)c1ccccn1	n	n	n	n	n	n
CC(C)(C)N1Cc2nnn(CC3CCCCC3)c2-c2cc(F)ccc2S1(=O)=O	n	x	x	x	x	x
SMILES	CCHFV vOTU inh	3CLpro inhibitor	Autofluor counter	BoNT F protease	BoNT-A LC inh2	Anthrax LF inh2
O=C1CN(C(=O)c2ccccc2Cl)c2ccccc2N1	n	n	n	44	n	n
COc1ccc(-n2c(SCC(=O)N3CCOCC3)nnc2C(C)N2CCCCC2)cc1 (stereo not drawn)	x	n	x	x	x	x
COC(=O)C1=C(C)N(C)C(=NCc2ccc(OC)cc2)NC1c1ccccc1C(F)(F)F (stereo not drawn)	n	x	x	x	x	x
O=C(C[C@H]1C/C=C\CC[C@H](Cc2ccc(F)cc2)C(=O)O[C@H](c2ccccc2)CNC1=O)N[C@H](CO)Cc1ccccc1	n	x	n	n	n	n
O=c1cc(O)nc(SCc2ccccc2)n1-c1ccccc1	n	n	24058!	n	n	n
Cc1ccc(C(=O)Nn2cnc3ccccc3c2=O)cc1C	n	n	n	n	n	n
CCOC(=O)c1c(SCCN2CCCC2)n(-c2ccccc2)c(=S)n(-c2ccccc2)c1=O	n	x	n	n	n	n
CC(C)(C)NC(=O)c1ccc2nccnc2c1	n	n	16956	n	n	n
S=C(NCc1ccco1)Nc1cc(-c2ccccc2)[nH]n1	n	n	n	n	n	n
O=C(Oc1ccc2c(c1)OCO2)c1ccc(Br)c(S(=O)(=O)N2CCOCC2)c1	n	n	23166	n	u	n
CCOC(=O)CSc1nnc(Cc2cc(=O)[nH]c(=O)[nH]2)n1-c1cccc(OC)c1	n	n	21403	n	u	n
COc1cc(/C=C2/C(=N)N3C=CSC3=NC2=O)ccc1OCCCOc1ccccc1C	n	n	n	37	n	n
Cc1ccc(-n2c(Cc3cccs3)nnc2SCC(N)=O)cc1	n	n	16452	n	u	n
CC(C)CO/C(=N/S(=O)(=O)c1ccccc1)c1ccccc1	n	n	21474	n	n	n
COc1ccc(OC)c(NC(=O)c2ccccc2SC)c1	n	n	16141	n	n	n
COC(=O)[C@]12C[C@H](CC(=O)NCc3cccs3)C(=O)N(Cc3ccc4c(c3)OCO4)C1=C[C@H](C(C)C)O[C@@H]2C1CC1	n	x	x	x	x	x
Cc1cc(C(=O)N2CCCC2C(=O)O)c(C)o1 (stereo not drawn)	n	n	22740	n	n	n
CCOc1ccc2nc(NC(=O)C3(C)CC3(Br)Br)sc2c1 (stereo not drawn)	n	x	n	u	n	36
O=C(Nc1ccc2c(c1)OCO2)c1ccc2c(c1)OCO2	n	n	n	n	n	n
COC(=O)[C@]12C[C@H](CC(=O)NCC34CC5CC(CC(C5)C3)C4)C(=O)N(Cc3cccc4ccccc34)C1=C[C@H](COCc1ccccc1)O[C@@H]2C	n	x	x	x	x	x
O=S(=O)(Nc1cc(F)ccc1F)c1cccc2nsnc12	n	n	n	u	n	n
FC(F)(F)c1nc2ncc(Cl)cc2[nH]1	n	n	20866	n	n	n
CCCCN(CCCC)CC1OCc2ccccc2CO1	n	n	20889	n	n	n
CCCCCCCCN1C(=O)[C@@H](CC(=O)NCC2CCCCC2)C[C@@]2(C(=O)OC)C1=C[C@H](C1CCCC1)O[C@@H]2C	n	x	x	x	x	x
COc1ccc(C)cc1NC1=C(Cl)C(=O)N(C2CCCCC2)C1=O	n	n	22693	n	n	n
SMILES	CCHFV vOTU inh	3CLpro inhibitor	Autofluor counter	BoNT F protease	BoNT-A LC inh2	Anthrax LF inh2
COC(=O)C1C(=O)C2=C(CC1C)NC(C)=C(C(=O)OC(C)C)C2c1ccc(C)o1 (stereo not drawn)	n	n	23601	n	n	n
COc1ccc(C(=O)NCc2cccnc2)cc1	n	n	21373	n	n	n
O=C(Nc1cc(Cl)cc(Cl)c1)C1CC(=O)N(C2CCCC2)C1 (stereo not drawn)	n	x	u	n	n	n
COc1ccccc1NC(=O)c1nnn(Cc2ccccc2)c1NC(C)=O	n	n	24511	n	n	n
NC(=S)N/N=C/c1ccccc1	n	n	n	n	n	n
CCOC(=O)C1=C(N)OC2=C(C(=O)CC(C)(C)C2)C1c1ccccc1OCC#N (stereo not drawn)	n	n	20405	n	n	n
COc1cccc(/C=N/N2CCN(c3ccccc3OC)CC2)c1	n	n	24263	n	n	n
